TexasRed fluor: counter-screen for TRb-SRC2 inhibitors: fluorescence interference; TRb/SRC2 Texas Red total fluorescence interference; Potency, µM (doses to about 106 µM), inactives show at the top dose fluorescence change, negative = quenching; 0.29% of 280,000 active; active = well fitted curve in either direction with a large enough effect; inconclusive = small, poorly fitted or top-dose-only effect
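Human TRβ ligand-binding domain (0.6 uM) and Texas Red SRC2 peptide (20 nM) in Tris buffer with 1 uM T3 and 5% DMSO were incubated with pinned compound for 5 hr at ambient temperature. Total fluorescence was computed as S + 2P (555/632 nm).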
RGS12 GoLoco inh: RGS12 GoLoco-Gai1 interaction inhibition. Potency, µM (series often up to 61.6 µM), for inactives: top-dose activity, negative = inhibition, actives largely listed as inhibitors. AID 880. P63096. Gai1:RGS12 GoLoco peptide FP, rhodamine, 10 min. 0.44% of 230,000 active; active = well fitted inhibition curve with a large enough effect, not every such curve was filed as active; inactive = no such curve, though single readings can be large or run the other way; note: nearly all actives have a fitted effect of over 30% in size
Tau fluor counter: counter-screen for tau fibril formation inhibitors. tau K18 P301L Alexa594 fluorescence, heparin fibrillization. Potency, µM (doses to about 57.7 µM), for inactives: top-dose activity change, negative = decrease. 0.93% of 280,000 active. AID 1463; note: nearly all actives have a fitted effect of over 55% in size
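Human tau K18 P301L (15 uM unlabeled, 0.24 uM Alexa 594-labeled) in 100 mM sodium acetate pH 7 with 20 uM heparin, 6 hr at 37 C. ThT 30 uM added, 1 hr ambient; Alexa 594 FP and total fluorescence read at 555/632 nm.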
Tau fibril ThT: inhibitors of human tau fibril formation, thioflavin T binding | 2.1% of 270,000 active | recombinant tau K18 P301L, heparin-induced fibrillization, ThT fluorescence | Potency, µM (titrated, usually from 57.4 µM), inactives show at the highest dose activity, negative = inhibition, most hits filed as inhibitors | AID 1460 | P10636; note: nearly all actives have a fitted effect of over 55% in size
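Using a mix of unlabeled (15 uM) and Alexa 594-labeled (0.24 uM) tau K18 P301L, heparin-triggered fibrillization over 6 hr at 37 C was scored by ThT fluorescence.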
Tau fibril FP: inhibitors of human tau fibril formation. P10636. K18 P301L tau heparin fibrillization, Alexa594 FP, 6 h. Potency, µM (doses to about 57.7 µM), for the others: at the highest dose activity, negative = inhibition, usual class: inhibitors. 0.39% of 280,000 active; note: nearly all actives have a fitted effect of over 55% in size
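Steps: dispense K18 P301L tau (15 uM plus 0.24 uM Alexa 594 tracer, final) in pH 7 sodium acetate; add compound; add heparin (20 uM final); incubate 6 hr, 37 C; add ThT (30 uM final); after 1 hr ambient, read FP.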
TRb SRC2 PPI: inhibitors of human thyroid hormone receptor beta-SRC2 interaction | P10828 | TRbeta-SRC2 peptide binding, fluorescence polarization; receptor liganded with 1 µM T3 | Potency, µM (doses to about 106 µM), for the others: at the highest dose activity change, negative = inhibition, actives largely listed as inhibitors | 0.065% of 280,000 active | AID 1469;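 note: plate controls were bound peptide for no effect and peptide without receptor for full effect; nearly all actives have a fitted effect of over 50% in size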
Target sequence (P10828 whole entry, looked up): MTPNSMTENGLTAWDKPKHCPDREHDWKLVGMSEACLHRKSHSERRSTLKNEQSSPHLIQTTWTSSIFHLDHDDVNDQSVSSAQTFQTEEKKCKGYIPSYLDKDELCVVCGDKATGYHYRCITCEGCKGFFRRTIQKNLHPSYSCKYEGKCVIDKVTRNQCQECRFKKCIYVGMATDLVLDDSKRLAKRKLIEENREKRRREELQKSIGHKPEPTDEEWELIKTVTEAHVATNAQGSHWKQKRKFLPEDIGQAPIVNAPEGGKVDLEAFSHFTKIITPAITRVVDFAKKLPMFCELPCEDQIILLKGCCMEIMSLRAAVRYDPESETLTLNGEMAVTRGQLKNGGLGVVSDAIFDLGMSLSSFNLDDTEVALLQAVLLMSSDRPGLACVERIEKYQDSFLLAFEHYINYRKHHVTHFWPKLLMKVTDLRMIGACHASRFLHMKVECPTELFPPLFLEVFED
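Human TRb ligand-binding domain (0.6 uM) is mixed with 20 nM Texas Red SRC2 peptide and 1 uM T3; after compound addition and 5 hr at ambient temperature, polarization is measured and normalized to unbound and bound controls.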
Active calls of the source: *; ? = inconclusive; · = no result given; [ ] = remark or other dose. This is a sample that favours compounds with a hit; in the whole collection about 3.2% have one here. Unless noted, calls come from the whole dose curve; as a rule, active = well fitted curve in the direction sought with a large enough effect; inconclusive = small, poorly fitted or top-dose-only effect, or another doubt; inactive = no such curve, though single readings can be large; an effect the other way counts as inactive or inconclusive. Unless noted, % is set by controls: 0 for no effect and ±100 for the full control effect; potency is the fitted concentration of half-maximal effect.

SMILES	TexasRed fluor	RGS12 GoLoco inh	Tau fluor counter	Tau fibril ThT	Tau fibril FP	TRb SRC2 PPI
COc1cc(/C=N/NC(=O)c2cc(-c3cccs3)nc3ccccc23)ccc1O	0.0%	4.8%	17.8µM*[quencher]	?	3.1%	-2.8%
Cc1cc(Br)cc2c1N(Cc1ccccc1OC(C)C)C(=O)C2=O	-3.5%	·	?	25.1µM*	?	1.8%
COc1ccc(-c2c(-c3ccc(OCC(=O)NN)cc3O)n[nH]c2C(F)(F)F)cc1	1.2%	13.4%	22.4µM*[quencher]	?	?	-4.2%
CC(C)(CCCCCCCCCCC(C)(C)CC(=O)O)CC(=O)O	-0.5%	·	·	·	·	-1.7%
O=C(COC(=O)c1ccccc1Cc1ccccc1)Nc1ccc(SC(F)F)cc1	0.1%	2.7%	?	2.6%	25.1µM*	-4.8%
CC(=O)c1ccc(NC(=O)c2ccc3c(c2)N(Cc2cccc(Cl)c2)C(=O)c2ccccc2S3(=O)=O)cc1	-1.2%	·	?	-10.2%	15.8µM*	7.0%
NC(CC(=O)Nc1ccc(Oc2cc(F)c(F)cc2Br)cc1)C(=O)O (stereo not drawn)	1.7%	·	·	·	·	6.0%
C/C(=N\N=C\c1ccc(N(C)C)cc1)c1cccc([N+](=O)[O-])c1	-6.4%	5.4%	-29.3%	1.26µM*	9.0%	6.7%
Cc1ccc2nc(/C(C#N)=C\c3ccc(Oc4ccc([N+](=O)[O-])cn4)cc3)[nH]c2c1	-2.2%	57.1%	?	5.01µM*	3.1%	2.0%
CCC(=O)Nc1ccc(Nc2nc(C)c([N+](=O)[O-])c(Nc3ccc(NC(=O)CC)cc3)n2)cc1	-2.6%	3.7%	-28.1%	28.2µM*	?	8.2%
CCOC(=O)c1cc(C#N)c(SCC(=O)OC)[nH]c1=O	-0.7%	3.6%	-10.6%	?	-3.2%	-3.6%
COc1cc(C(=O)N(CCCN(C)C)c2nc3c(OC)cccc3s2)cc(OC)c1OC	-18.4%	·	5.5%	-2.7%	-2.1%	3.8%
CCCN1C(=O)/C(=C/c2nc3ccccc3c(=O)[nH]2)c2ccccc21	0.9%	4.1%	-1.6%	?	6.7%	0.7%
CCOC(=O)N1CCc2c(sc(NCc3ccc(OC)c(Br)c3)c2C(=O)Nc2cc(OC)ccc2OC)C1	-4.2%	·	?	14.1µM*	-2.0%	-3.3%
O=C(O)/C=C/C(=O)Nc1ccc(SC(F)(F)C(F)(F)C(F)(F)F)cc1	0.1%	3.7%	-0.3%	-3.3%	-0.9%	31.6µM*
Cc1ccc(Cl)cc1N1CCN(C(=O)c2cnc(N3CCOCC3)c3ccccc23)CC1	70.8µM*[quencher]	·	-7.9%	-14.8%	4.5%	-14.7%
COc1ccc2[nH]cc(CCNc3ncnc4ccc(-c5ccc6c(c5)OCO6)cc34)c2c1	·	10.1%	·	·	·	·
CS(C)=O	1.7%[1.3e+05 µM]	·	·	·	·	-1.4%[1.3e+05 µM]
CCN(c1ccccc1)S(=O)(=O)c1nnc(NC(=O)C2CCCCC2)s1	5.4%	·	-22.0%	3.55µM*	5.8%	-2.3%
CCOC(=O)Cc1cc(=O)c2c(=O)n(-c3ccccc3)[nH]c2[nH]1	-11.7%	2.7%	-10.6%	?	0.3%	-3.3%
CC(c1ccccc1)C1OCC(C[N+]2(C)CCCCC2)O1 (stereo not drawn)	0.3%	10µM*	-11.0%	-10.6%	-0.2%	-5.2%
Cc1ccc(NS(=O)(=O)c2cc([N+](=O)[O-])ccc2NNC(=S)Nc2cc(C)ccc2C)c(C)c1	-0.5%	191.9%	12.6µM*[quencher]	?	4.2%	3.0%
CCN(Cc1ccccc1)C(=O)Cn1c(=O)n(-c2ccc(F)c(Cl)c2)c(=O)c2sc3ccccc3c21	9.1%	·	-7.2%	-4.9%	-11.5%	1.0%
O=C1c2ccccc2C(=O)C12OC2c1cccc2ccccc12 (stereo not drawn)	6.3%	-2.3%	-13.1%	2.51µM*	4.47µM*	-1.4%
COc1cc(-c2ccno2)ccc1S(=O)(=O)N1CCN(c2cc(C)ccc2C)CC1	2.0%	·	?	-7.2%	-16.5%	-2.9%
O=C(Nc1ccccc1F)c1nc(SCc2ccc(F)cc2)ncc1Cl	-0.2%	·	-22.7%	-6.4%	-16.1%	-8.8%

Source: PubChem (National Center for Advancing Translational Sciences (NCATS))
